# An excerpt weighted towards active compounds, which were near 3.6% of everything screened.
# Pf apPOL block: Pf-apPOL DNA polymerase inhibition; Recombinant Pf-apPOL, molecular beacon fluorescence, 1.5 h; inhibition, % at 10 µM; actives 0.25% (n = 210,000); AID 1794808
# mHTT CaM bind: inhibitors of human mutant huntingtin-calmodulin interaction. AlphaScreen His-mHTT/GST-CaM binding, luminescence. inhibition, % at 15 µM. actives 3.6% (n = 190,000). AID 1671202;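 further: 0% = both proteins with DMSO and 100% = one protein alone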
# The depositor's hits bear a star; . = no result given. No stated cut-off is given here; in the data, active means inhibition above about 50%; inactive means the rest.
SMILES,Pf apPOL block,mHTT CaM bind
CCn1c(NC(=O)c2ccccc2)nc2ccccc21,0,53*
COc1cccc(CN2CCc3c(cc(C(=O)Nc4cccc(C)c4C)n3C)C2)c1,1,43
CC(C)c1ccc(CNC(=O)c2nc3cccnc3n(C)c2=O)cc1,0,62*
O=c1[nH]c2ccc(Cl)cc2c(-c2ccccc2)c1N1CCN(Cc2ccc3c(c2)OCO3)CC1,-2,100*
CC1CCc2onc(C(=O)N(C)c3ccccc3)c2C1 (centres undefined),-4,-3
CCN1CCN(c2ncc3c(n2)CCN(CCc2ccccc2)C3)CC1,-7,97*
CC1(C(=O)NCc2ccc(F)cc2)CCCN(S(=O)(=O)c2ccc(F)c(Cl)c2)C1 (centres undefined),0,95*
CC(C)CN1CCn2cc(C(=O)N3CCN(c4ccc(F)cc4)CC3)nc2C1,-5,91*
CCCNC(=O)CCC1CCN(c2cc(NC3CC3)ncn2)CC1,-4,1
Cc1[nH]c(-c2ccccc2)cc1C(=O)NC1CCCCC1,0,-2
Cc1nc(SCC(=O)Nc2cccc(C(F)(F)F)c2)c(C#N)c(C)c1C,8,2
O=C(c1ccc(F)c(Cl)c1)N1CCC(n2c(-c3ccoc3)nc3cccnc32)C1 (centres undefined),-3,99*
O=S(=O)(NCCSC1CCCCC1)c1ccc2c(c1)OCCO2,3,-4
O=C(c1ccccc1)N1CCC2(CC1)NC(=O)N(Cc1ccc(F)cc1)C2=O,-4,8
O=S(=O)(Nc1ccc(F)cc1F)c1ccc2[nH]c3c(c2c1)CCCC3,-2,91*
COc1ccc(-c2ccc(CN3C(CC(C)C)C(=O)N(Cc4cn(CC5CCCCC5)nn4)CCS3(=O)=O)cc2)cc1OC (centres undefined),0,15
Cc1cc(C)nc(SCN2C(=O)c3ccccc3C2=O)n1,-5,-5
COc1ccc(C(=O)Nc2c3c(nn2-c2ccc(C)cc2C)CSC3)cc1,-74,8
N#C/C(=C\c1ccc(O)c(O)c1)c1nc(-c2cccc([N+](=O)[O-])c2)cs1,1,66*
COc1ccccc1CNS(=O)(=O)c1ccc2[nH]c3c(c2c1)CCCCC3,-5,98*
CCc1ccc(S(=O)(=O)N=C2C=C(Nc3ccccc3OC)C(=O)c3ccccc32)cc1,0,93*
COc1ccc(-c2[nH]nc3c2C(c2cn[nH]c2-c2ccc(F)cc2)C(C#N)=C(N)O3)cc1OC (centres undefined),-8,7
COc1cc(C(c2c[nH]c3ccccc23)c2c[nH]c3ccccc23)ccc1O,6,100*
COc1ccc(Cl)cc1S(=O)(=O)NCC(c1ccc2c(c1)CCN2C)N(C)C (centres undefined),-10,69*
CCc1ccc(-c2csc(Nc3cc(OC)c(Cl)cc3OC)n2)cc1,3,12
SMILES,Pf apPOL block,mHTT CaM bind
CS(=O)(=O)N1CCCC1c1nc(-c2ccccc2)n[nH]1 (centres undefined),-2,-2
CCC(C)NC(=O)C1CCN(c2cccc(Cl)c2)C1=O (centres undefined),-4,-4
O=c1ccc(-n2ccnc2)nn1CCNS(=O)(=O)Cc1cc(F)ccc1F,1,-6
CN1CCN(C(=O)C2COC3(CCCCC3)N2C(=O)c2ccccc2)CC1 (centres undefined),3,-4
Cn1ncc(N2CCCC(C(=O)N3CCCC3)C2)cc1=O (centres undefined),-3,-2
CC(C)CN1CCc2nc(N3CCOCC3)nc(Oc3ccccc3F)c2C1,0,22
Cc1ccccc1N1CCN(Cc2cc(=O)[nH]c(C(C)C)n2)CC1,-3,-2
Cc1onc(-c2cccc(F)c2)c1C(=O)N(C)C,2,-3
Cc1ccc(C)n1Cc1ccc(C(=O)O)cc1,-15,53*
Cc1ccc(-n2cc(-c3ccc(Cl)cc3)[nH]c2=O)cc1Cl,-6,41
CC(C)c1noc(COC2CCCN(C(=O)Cc3cccnc3)C2)n1 (centres undefined),-8,-8
CC1C(=O)N(Cc2cn(Cc3ccco3)nn2)CCS(=O)(=O)N1Cc1ccc(-c2ccncc2)cc1 (centres undefined),9,30
O=C(c1cccc(OCC2CCCN(C(=O)C3(c4ccccc4)CC3)C2)c1)N1CCCC1 (centres undefined),-3,15
CCCOc1cccc(C(=O)Nc2ccc(C(=O)O)cc2)c1,-2,2
CCN1C(=Cc2c3ccccc3cc[n+]2CC)C=Cc2ccccc21,0,63*
CCn1cnc2ccc(-c3noc(Cc4c[nH]c5ccccc45)n3)cc21,-5,99*
CNC(=O)N1CCC(n2c(C)nc(C(=O)NC3CCCC3)c2C)CC1,-3,-2
CC(C)Oc1ccc(CNC(=O)CCc2cccc3[nH]ccc23)cc1,1,38
CCCn1c(-c2ccccc2)cn2c3c(=O)n(C)c(=O)n(C)c3nc12,-3,0
COc1ccccc1N1CCN(CC(O)COc2ccc(C)c(C)c2)CC1 (centres undefined),-2,38
COc1cc2c(c(OC)c1[N+](=O)[O-])C=CC1(O2)N(C)c2ccccc2C1(C)C (centres undefined),3,32
COc1ccc(NC(=O)C2CCCN(c3cnn(C)c(=O)c3)C2)c(C)c1 (centres undefined),-1,5
O=C(NCc1ccco1)C1CCN(c2nccn3nc(-c4cccs4)cc23)CC1,2,20
Oc1c(C(Nc2ccc(Cl)cc2)c2ccccn2)ccc2cccnc12 (centres undefined),-4,100*
CCN1CCN(c2ncc3c(n2)CCN(Cc2cc(F)cc(F)c2)C3)CC1,-2,23
SMILES,Pf apPOL block,mHTT CaM bind
O=C1CCN(Cc2ccc(O)cc2)CCN1[C@H](CO)Cc1ccccc1,-1,-4
CCSC1=NSC2=NC(=O)/C(=C\c3ccc(N(C)C)cc3)C(=N)N12,-5,-2
Cc1nc2c(c(NCc3cccnc3)n1)CCC2,-3,-9
O=C(NCC(=O)N1CCCc2ccccc21)c1ccccc1Cl,2,-2
Cc1ccc(S(=O)(=O)N=C2C=C(Nc3cccc(C)c3)C(=O)c3ccccc32)cc1,-2,82*
COCOCCn1cc(CN2CCS(=O)(=O)N(Cc3ccc(-c4ccc(F)cc4)cc3)C(CC(C)C)C2=O)nn1 (centres undefined),-10,69*
O=C(NCCCn1ccnc1)C(=O)NC1CC1,-5,24
Cc1cc(NC(=O)CC2COc3ccccc3NC2=O)ccc1Br (centres undefined),1,-2
Cc1ccc(NC(=O)Cn2nc(N(C)C)c3ccccc3c2=O)cc1,0,-2
CC(NC(=O)C1Cc2ccccc2N2CCN(c3ncccn3)CC12)c1ccccc1 (centres undefined),-7,6
CCOc1ccc(-c2cc(=O)c3cc(NC(=O)C4CCCCC4)ccc3o2)cc1,-3,-6
CCOc1cccc(/C=C2\C(=O)Nc3ccc(Br)cc32)c1O,-12,58*

# Screening results (PubChem BioAssay)
